Where “and” joins values, the source holds several entries; their conditions need not be identical. Equal values may be shown once. In all, about 5,500 compounds went through this assay and about 2,000 (36%) were called active. Roughly 18% stayed inconclusive and do not appear here. Rule as the data show it: active = normalized growth mostly below about 0.91 (no sharp cut-off); inconclusive = no clear call, values can overlap the other calls; inactive = mostly above about 0.92. This is one part of the list.
Assay: chemical genetic growth profiling, strain panel (AID 1159580);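 also: tested at 20 µM; growth read once vehicle control cultures reached saturation at 30 °C; 1 = growth at the plate median or of vehicle wells; lower values mean less growth of the strain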
Details: S. cerevisiae deletion strains, growth OD

Measured: normalized growth

COC1CC(O[C@H]2CC[C@]3(C=O)C4CC[C@]5(C)C(C6=CC(=O)OC6)CC[C@]5(O)C4CC[C@]3(O)C2)OC(C)C1O (some centres not stated)
inactive: locus YAL013W, strain DEP1, hits give low values 1.02 | locus YAL021C, strain ccr4, hits give low values 0.938 | locus YAL026C, strain drs2, hits give low values 1.02 | locus YAL030W, strain snc1, hits give low values 0.978 | locus YBL061C, strain skt5, hits give low values 0.99 | locus YBR009C, strain hhf1, hits give low values 0.985 | locus YBR021W, strain FUR4, hits give low values 1.01 | locus YBR023C, strain chs3, hits give low values 0.967 | locus YBR171W, strain sec66, hits give low values 1 | locus YBR229C, strain ROT2, hits give low values 1.02 | locus YBR231C, strain swc5, hits give low values 1 | locus YBR279W, strain paf1, hits give low values 1 | locus YCL011C, strain gbp2, hits give low values 0.961 | locus YCL016C, strain dcc1, hits give low values 0.954 | locus YCL029C, strain bik1, hits give low values 0.994 | locus YCL069W, strain vba3, hits give low values 0.969 | locus YCR088W, strain abp1, hits give low values 0.983 | locus YDL005C, strain med2, hits give low values 0.969 | locus YDL035C, strain GPR1, hits give low values 1.04 | locus YDL040C, strain nat1, hits give low values 0.986 | locus YDL074C, strain BRE1, hits give low values 1.09 | locus YDL101C, strain DUN1, hits give low values 1.02 | locus YDL134C, strain PPH21, hits give low values 1.02 | locus YDL185W, strain tfp1, hits give low values 0.995 | locus YDL192W, strain arf1, hits give low values 1.02 | locus YDR001C, strain nth1, hits give low values 0.955 | locus YDR069C, strain doa4, hits give low values 0.994 | locus YDR101C, strain arx1, hits give low values 1.02 | locus YDR137W, strain rgp1, hits give low values 0.975 | locus YDR159W, strain sac3, hits give low values 1 | locus YDR162C, strain NBP2, hits give low values 1.03 | locus YDR195W, strain ref2 0.914 | locus YDR297W, strain sur2, hits give low values 0.999 | locus YDR318W, strain mcm21, hits give low values 1.01 | locus YDR334W, strain swr1, hits give low values 0.977 | locus YDR335W, strain msn5, hits give low values 0.955 | locus YDR388W, hits give low values 0.987 | locus YDR392W, strain spt3, hits give low values 0.903 | locus YDR502C, strain sam2, hits give low values 0.987 | locus YEL003W, strain gim4, hits give low values 1.01 | locus YEL037C, strain rad23, hits give low values 0.977 | locus YEL061C, strain CIN8 (second series), hits give low values 0.981 | locus YER015W, strain faa2, hits give low values 0.975 | locus YER016W, strain bim1, hits give low values 0.983 | locus YER110C, hits give low values 0.986 | locus YER111C, strain swi4, hits give low values 0.994 | locus YER155C, strain BEM2 (second series), hits give low values 1.01 | locus YER155C, strain BEM2, hits give low values 1.01 | locus YER167W, strain BCK2, hits give low values 1.03 | locus YFR010W, strain ubp6, hits give low values 1 | locus YGL078C, strain dbp3, hits give low values 0.992 | locus YGL086W, strain mad1, hits give low values 0.998 | locus YGL167C, strain pmr1, hits give low values 0.976 | locus YGL173C, strain kem1, hits give low values 0.992 | locus YGL227W, strain vid30, hits give low values 0.987 | locus YGL240W, strain doc1, hits give low values 1 | locus YGL248W, strain PDE1, hits give low values 1.01 | locus YGL253W, strain hxk2, hits give low values 0.997 | locus YGR078C, strain PAC10, hits give low values 1.02 | locus YGR135W, strain pre9, hits give low values 0.981 | locus YGR229C, strain SMI1, hits give low values 1.04 | locus YGR252W, strain gcn5, hits give low values 0.949 | locus YHR013C, strain ard1, hits give low values 0.934 | locus YHR027C, strain rpn1, hits give low values 0.97 | locus YHR030C, strain SLT2, hits give low values 1.02 and 0.984 | locus YHR079C, strain IRE1 (second series), hits give low values 0.998 | locus YHR079C, strain IRE1, hits give low values 1.01 | locus YHR094C, strain hxt1, hits give low values 0.984 | locus YHR129C, strain ARP1, hits give low values 1.02 | locus YHR142W, strain chs7, hits give low values 0.918 | locus YHR200W, strain rpn10, hits give low values 0.992 | locus YIL066C, strain RNR3, hits give low values 1.05 | locus YIL073C, strain SPO22, hits give low values 1.01 | locus YIL125W, strain kgd1, hits give low values 1 | locus YIR030C, strain dcg1, hits give low values 0.993 | locus YJL092W, strain hpr5, hits give low values 0.985 | locus YJL095W, strain BCK1 (second series), hits give low values 0.987 | locus YJL095W, strain BCK1, hits give low values 1.04 and 0.985 | locus YJL115W, strain asf1, hits give low values 0.964 | locus YJL129C, strain trk1, hits give low values 0.958 | locus YJL134W, strain LCB3, hits give low values 1.01 | locus YJL154C, strain vps35, hits give low values 0.967 | locus YJL164C, strain tpk1, hits give low values 0.99 | locus YJL166W, strain qcr8, hits give low values 0.996 | locus YJL168C, strain set2, hits give low values 0.994 | locus YJL187C, strain SWE1 (second series), hits give low values 1.02 | locus YJR066W, strain TOR1, hits give low values 0.904 | locus YKL009W, strain mrt4, hits give low values 1.04 | locus YKL068W, hits give low values 1 | locus YKL085W, strain MDH1 (second series), hits give low values 1 | locus YKL085W, strain MDH1, hits give low values 1 | locus YKL160W, strain elf1, hits give low values 0.962 | locus YKL190W, strain CNB1, hits give low values 1.02 | locus YKR001C, strain vps1, hits give low values 0.992 | locus YKR026C, strain gcn3, hits give low values 0.987 | locus YKR091W, strain srl3, hits give low values 0.968 | locus YLL001W, strain dnm1, hits give low values 0.963 | locus YLL026W, hits give low values 0.982 | locus YLL041C, strain sdh2, hits give low values 0.971 | locus YLR027C, strain aat2, hits give low values 1.02 | locus YLR039C, strain RIC1, hits give low values 1.08 | locus YLR058C, strain SHM2, hits give low values 1.03 | locus YLR102C, strain apc9, hits give low values 0.996 | locus YLR113W, strain HOG1, hits give low values 1.02 | locus YLR221C, strain rsa3, hits give low values 1.02 | locus YLR258W, strain gsy2, hits give low values 0.962 | locus YLR262C, strain YPT6 (second series), hits give low values 1.01 | locus YLR262C, strain YPT6, hits give low values 1.11 | locus YLR268W, strain sec22, hits give low values 1.02 | locus YLR320W, strain mms22, hits give low values 1.03 | locus YLR330W, strain CHS5, hits give low values 1.02 | locus YLR342W, strain FKS1 (second series), hits give low values 1.06 | locus YLR342W, strain FKS1, hits give low values 1 | locus YLR357W, strain rsc2, hits give low values 0.95 | locus YLR370C, strain arc18, hits give low values 0.98 | locus YLR371W, strain rom2, hits give low values 1.01 | locus YLR384C, strain iki3, hits give low values 0.969 | locus YLR418C, strain cdc73, hits give low values 0.958 | locus YML016C, strain PPZ1, hits give low values 1.02 | locus YML032C, strain rad52, hits give low values 0.994 | locus YML120C, strain ndi1, hits give low values 0.947 | locus YML124C, strain tub3, hits give low values 0.997 | locus YMR058W, strain fet3, hits give low values 0.992 | locus YMR078C, strain ctf18, hits give low values 0.99 | locus YMR125W, strain sto1, hits give low values 0.926 | locus YMR129W, hits give low values 0.989 | locus YMR205C, strain PFK2, hits give low values 0.984 | locus YMR223W, strain ubp8, hits give low values 0.995 | locus YMR231W, strain pep5, hits give low values 1 | locus YMR307W, strain GAS1, hits give low values 1.16 | locus YNL067W, strain RPL9B, hits give low values 1 | locus YNL071W, strain lat1, hits give low values 0.967 | locus YNL183C, strain NPR1, hits give low values 0.927 | locus YNL209W, strain ssb2, hits give low values 0.984 | locus YNL233W, strain BNI4, hits give low values 1.02 | locus YNL248C, strain rpa49, hits give low values 0.904 | locus YNL250W, strain rad50, hits give low values 0.972 | locus YNL271C, strain bni1, hits give low values 1.01 | locus YNL298W, strain CLA4, hits give low values 0.998 | locus YNL307C, strain MCK1, hits give low values 0.998 | locus YNL322C, strain KRE1 (second series), hits give low values 0.971 | locus YNL322C, strain KRE1, hits give low values 1.02 | locus YNR049C, strain mso1, hits give low values 0.951 | locus YNR052C, strain pop2, hits give low values 0.988 | locus YOL012C, strain htz1 0.64 | locus YOL147C, strain pex11, hits give low values 0.987 | locus YOR001W, strain rrp6, hits give low values 0.989 | locus YOR061W, strain CKA2, hits give low values 1.05 | locus YOR069W, strain VPS5, hits give low values 1.02 | locus YOR070C, strain gyp1, hits give low values 1 | locus YOR080W, strain dia2, hits give low values 0.991 | locus YOR083W, strain WHI5, hits give low values 0.973 | locus YOR106W, strain vam3, hits give low values 0.922 | locus YOR136W, strain idh2, hits give low values 0.958 | locus YOR144C, strain elg1, hits give low values 0.989 | locus YOR184W, strain ser1, hits give low values 1.04 | locus YOR231W, strain MKK1, hits give low values 1.01 | locus YOR265W, strain rbl2, hits give low values 0.997 | locus YOR270C, strain vph1, hits give low values 1.08 | locus YOR290C, strain snf2, hits give low values 0.888 | locus YOR316C, strain cot1, hits give low values 0.984 | locus YPL051W, strain arl3, hits give low values 0.992 | locus YPL055C, strain LGE1, hits give low values 1.06 | locus YPL078C, strain atp4, hits give low values 0.927 | locus YPL106C, strain sse1, hits give low values 0.966 | locus YPL240C, strain hsp82, hits give low values 0.988 | locus YPL256C, strain CLN2, hits give low values 1.01 | locus YPR119W, strain clb2, hits give low values 0.992 | locus YPR141C, strain kar3, hits give low values 0.992 | locus YPR163C, strain tif3, hits give low values 0.993 | locus YPR167C, strain met16, hits give low values 0.987 | strain wtn01, hits give low values 1.01
